From PubChem
D2 ag-1: agonists of human D2 dopamine receptor (beta-arrestin). P14416. DiscoveRx PathHunter D2 beta-arrestin, luminescence, 90 min; 100% = 57 uM dopamine signal. activation, % (concentration not given with the values). 360,000 compounds, 0.084% hits; in the data active = activation above about 40%
Target sequence (P14416 whole entry, looked up): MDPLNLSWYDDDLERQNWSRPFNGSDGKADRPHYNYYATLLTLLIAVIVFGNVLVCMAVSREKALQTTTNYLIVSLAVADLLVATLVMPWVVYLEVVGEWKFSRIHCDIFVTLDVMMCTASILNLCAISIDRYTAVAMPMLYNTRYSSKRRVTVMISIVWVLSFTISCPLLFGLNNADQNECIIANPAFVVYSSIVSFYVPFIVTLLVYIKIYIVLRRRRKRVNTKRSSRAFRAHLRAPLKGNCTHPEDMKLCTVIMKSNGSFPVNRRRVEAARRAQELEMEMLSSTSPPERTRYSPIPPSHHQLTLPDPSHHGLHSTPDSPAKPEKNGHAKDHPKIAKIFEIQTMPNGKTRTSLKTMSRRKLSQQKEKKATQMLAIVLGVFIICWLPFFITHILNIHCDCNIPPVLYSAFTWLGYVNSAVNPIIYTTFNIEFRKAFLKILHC
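Agonist mode: compounds alone added to overnight-plated D2 PathHunter cells for 90 min at 37 C, with 57 uM final dopamine (EC100) defining full response. Beta-arrestin recruitment detected by chemiluminescent reagent, read after 1 h at ambient temperature.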
D2 PAM-1: potentiates the human D2 dopamine receptor allosterically; P14416; DiscoveRx D2 beta-arrestin cells, luminescence, 90 min; 100% = 57 uM dopamine signal; potentiation, % (concentration not given with the values); 360,000 compounds, 0.23% hits; AID 624464; in the data active = potentiation above about 50%
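PathHunter beta-arrestin assay in DiscoveRx D2 cells. Compounds were added with an EC20 of dopamine (50 nM final) for 90 min at 37 deg C. Luminescence was read 1 h after detection reagent, with 57 uM dopamine as the EC100 control.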
D2 antagonist: D2 dopamine receptor (human) antagonism; HEK293 TREx D2 cells, calcium flux, dopamine EC80; inhibition, % at 10 µM; 340,000 compounds, 2% hits; in the data active = inhibition above about 30%; inactive = below that, where a call was filed
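Cells plated overnight at 30 C with tetracycline; no-wash calcium dye, 30–90 min RT; 10 s baseline; compound pinned; 180 s read; EC80 dopamine added; another 180 s read.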
D2 ag-2: D2 dopamine receptor (human) agonism; P14416; HEK293 T-REx D2 cells, calcium flux agonist mode; activation, % at 2 µM; 340,000 compounds, 0.53% hits;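 active = activation over 3 SD above normal in the single-dose calcium agonist read, cut at about 30% in these data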
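Calcium-flux readout, 1 cycle/sec over 180 s following compound pin transfer, in inducible HEK293 Trex D2 cells (force-coupled); dopamine controls included. Positive calcium responses during this window marked compounds as potential agonists.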
D2 PAM-2: positively modulates the human D2 dopamine receptor allosterically | P14416 | HEK293 T-REx D2, calcium flux, EC20 dopamine potentiation | potentiation, % at 10 µM | 340,000 compounds, 0.34% hits | AID 485347;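 active = potentiation over 3 SD above the plate norm, cut at about 30% in these data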
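Primary screen. Calcium kinetics in induced HEK293 T-REx D2 cells: compound pre-addition 180 s, EC20 dopamine, 180 s more.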
Of the large screens only hits and unclear results are named; the others gave an inactive call. A selection: hits, their analogues and other compounds. The true share with any hit is near 2.4%.

CC[C@]1(C(=O)OC)[C@H]2C(=O)N(Cc3ccccc3)C(=O)[C@H]2[C@H]2CN=C(SCC(=O)c3ccccc3)N21	none (no result: D2 antagonist, D2 ag-2, D2 PAM-2)
CCNc1c2c3c(cccc3n(C)c1=O)C(=O)c1ccccc1-2	D2 ag-2 112
N/C(Cc1ccc(Cl)cc1)=N\OC(=O)c1ccc2ccccc2c1	D2 ag-1 inconclusive, D2 PAM-1 168
COC(=O)C1=C(C(=O)c2ccc(C)cc2)C(c2ccc(OC)c(OC)c2)n2nnnc2N1 (stereo unspecified)	D2 antagonist 33
O=C(/C=C/c1ccccc1[N+](=O)[O-])N1CCc2ccccc2C1	none
O=C(NCCO)C1(c2ccc(Cl)cc2)CCCC1	D2 antagonist 32
COC(=O)c1ccc(-n2c(C)cc(/C=N/n3cnnc3)c2C)cc1	D2 antagonist 31
Cc1c(Cl)ccc2c(C(=O)O)cc(-c3ccccc3)nc12	D2 antagonist 52
Cc1ccc(CN2CCSc3ccc(C(=O)N4CCN(c5ccc(Cl)cc5)CC4)cc32)cc1	none (no result: D2 ag-1, D2 PAM-1, D2 antagonist)
Cc1c(N2C(=O)c3ccc(Br)cc3C2=O)c(=O)n(-c2ccccc2)n1C	none
OCCN(Cc1ccccc1)CC1CC2C=CC1C2 (stereo unspecified)	D2 antagonist 37
Cc1ccc(CCN=c2c([N+](=O)[O-])nn(-c3ccccc3)n2O)cc1	D2 ag-1 inconclusive, D2 PAM-1 67
CC(NC(=O)c1ccccc1Cl)c1nnc(SCC(=O)Nc2ccc(C(=O)O)cc2)n1C (stereo unspecified)	D2 antagonist 30
c1c(C2CCCCC2)n[nH]c1CN1CCCCC1	D2 antagonist 40.1
CCOC(=O)c1c(C)oc2nc(C)nc(NCC3CCN(Cc4ccccc4C)CC3)c12	none (no result: D2 ag-1, D2 PAM-1, D2 antagonist)
O=C(NCC(c1cccnc1)N1CCN(c2ccccc2)CC1)OCc1ccccc1 (stereo unspecified)	D2 PAM-2 31.0
COc1cccc(NC(=O)CCc2c(C)nc3c4cccnc4nn3c2C)c1	none (no result: D2 ag-1, D2 PAM-1, D2 antagonist, D2 ag-2)
OC(CN1CCN(c2ccccc2)CC1)Cn1c2ccccc2c2ccccc21 (stereo unspecified)	none
Cc1c(Cl)cccc1NC(=O)Cc1ccc([N+](=O)[O-])cc1	D2 antagonist 45
CC(=O)c1ccc(OCC(O)CN2CCOCC2)cc1 (stereo unspecified)	none
COc1ccc(S(=O)(=O)N2CCCCCC2)cc1C(=O)N1CCN(c2ccc(F)cc2)CC1	none (no result: D2 antagonist, D2 ag-2, D2 PAM-2)
COc1ccc(CN2CCN(CCCc3ccccc3)CC2)c(OC)c1	none (no result: D2 ag-1, D2 PAM-1)
CC(=O)N1c2ccc(S(=O)(=O)N3CCC(C(=O)Nc4cccc(Cl)c4)CC3)cc2CC1C (stereo unspecified)	D2 antagonist 41
COc1ccc(-c2noc(-c3ccco3)n2)cc1OC	D2 PAM-2 36
Cc1ccc(C(=O)N2CCN(c3ccc(NC(=O)Cc4ccccc4)cc3)CC2)cc1	none
Cc1ccc(SCC(=O)Nc2ccc(C(=O)Nc3ccc(O)cc3)cc2)cc1	D2 antagonist 72
OC(CNCC#Cc1ccccc1)c1ccccc1 (stereo unspecified)	D2 antagonist 39
Cc1ccc(S(=O)(=O)Nc2cc3c(C(=O)Nc4ccccc4)c(C)oc3c3ccccc23)cc1	D2 PAM-1 84
CC(C)OCCCNc1ncnc2c1nc1n2CCCC1	D2 antagonist 33
C=CCN1C=CC(=CC=C(C#N)C#N)C=C1	D2 ag-2 53
Cc1cc(NC(=O)CSc2nnc(-c3cccnc3)n2Cc2ccccc2)no1	none
COC(=O)c1ccc2c(C)c(C(C)(C)O)[nH]c2c1	D2 antagonist 45
CN(CC(=O)Nc1ccc(Cl)c(C(F)(F)F)c1)C(=O)c1cccs1	none
CC(=O)OCC12COC3c4ccccc4OC(C)(CC1C)C3C2C (stereo unspecified)	none
NC(=O)CCCn1c(C(=O)c2cc(Cl)c(N)c(Cl)c2)c2ccc([N+](=O)[O-])cc2[n+]1[O-]	none
COc1ccc(-c2nnc(SCC(=O)c3[nH]c(C)c(C(C)=O)c3C)o2)cc1	D2 PAM-2 38
COc1ccc(-c2nc(CS(=O)(=O)CC(=O)NCc3cccc(F)c3)c(C)o2)cc1	D2 antagonist 54.3
CCOc1cccc(N2C(=O)CC(NNC(=O)c3ccc(Br)o3)C2=O)c1 (stereo unspecified)	D2 antagonist 38.1
CCS(=O)(=O)N1CCc2cc(C(=O)N3CCN(c4ccccc4)CC3)ccc21	none (no result: D2 ag-1, D2 PAM-1, D2 antagonist)
c1ccc(COc2ccc(OCCCCN3CCCC3)cc2)cc1	none
CC(=O)c1cccc(S(=O)(=O)N2CCC(C(=O)OC3CCOC3=O)CC2)c1 (stereo unspecified)	D2 antagonist 43
COCCCn1c(=O)c2sccc2n(Cc2cccc(F)c2)c1=O	none
COc1ccccc1CC(NC(C)=O)C(=O)N1CCN(C(=O)c2cccs2)CC1 (stereo unspecified)	none
CC(C)CC(=O)Nc1cccc(-c2csc(-c3ccccc3)n2)c1	none
COc1ccccc1NC(=O)C1=C(C)Nc2nc3ccccc3n2C1c1cccc(Br)c1 (stereo unspecified)	none (no result: D2 ag-1, D2 PAM-1, D2 antagonist)
CC(C)COP(=O)(OCC(C)C)C(O)c1ccccc1F (stereo unspecified)	D2 antagonist 52.4
Cc1ccc(NC(=O)COc2coc(CN3CCN(c4ccccc4)CC3)cc2=O)cc1	none
CN(CC(=O)NCc1ccc(Cl)cc1)S(=O)(=O)c1ccc2c(c1)c(=O)n(C)c(=O)n2C	none (no result: D2 ag-1, D2 PAM-1, D2 antagonist)
CC(C)(C)c1ccc(C2Sc3ccccc3NC3=C2C(=O)c2ccccc23)cc1 (stereo unspecified)	none (no result: D2 ag-1, D2 PAM-1, D2 antagonist)
CN1CCN(C(=O)CCN2C(=O)/C(=C/c3cccc(Br)c3)SC2=S)CC1	D2 antagonist 31
Cc1nnc2c(N(C)S(=O)(=O)c3ccccc3)nc3ccccc3n12	none
O=C1NC(c2ccc(-c3ccccc3[N+](=O)[O-])o2)C(C(=O)c2ccc(F)cc2)C(O)(C(F)(F)F)N1 (stereo unspecified)	D2 ag-1 inconclusive, D2 PAM-1 58.4
CCN1CCN(c2cc(C)c3cc(NC(=S)NCCCN4CCc5ccccc5C4)ccc3n2)CC1	D2 antagonist 53
CCOc1ccccc1NC(=O)Nc1ccc2nc(N3CCN(C)CC3)cc(C)c2c1	none (no result: D2 ag-1, D2 PAM-1, D2 antagonist, D2 ag-2)
COc1ccc(CCNc2c(C)c(C)nc3ncnn23)cc1	D2 PAM-2 43
COc1ccc(Cl)cc1NC(=O)CN(C)C(=O)c1cn(-c2ccccc2)nc1-c1cccnc1	D2 antagonist 44
CC(=O)c1ccc(NC(=O)CCc2c(C)nn(-c3ccc(N4CCCCC4)nn3)c2C)cc1	none (no result: D2 ag-1, D2 PAM-1, D2 antagonist)
Cc1ccc(S(=O)(=O)N(C)C)cc1NC(=S)NC(C)CCCC(C)C (stereo unspecified)	D2 antagonist 75
COc1ccc(C2(C)NC(=O)N(CC(=O)Nc3cccnc3Cl)C2=O)cc1 (stereo unspecified)	none
C=CCc1cc(Cl)ccc1OCCNCCOC	D2 antagonist 55
CC(C)(C)C(=O)Nc1nc(-c2ccc3c(c2)OCO3)cs1	none
CC(=O)c1ccc(OCC(=O)NC2CCCCCC2)cc1	D2 PAM-2 30.8
COC(=O)CN1C(=O)COc2ccc(S(=O)(=O)N3CCOCC3)cc21	D2 antagonist 46.3
Cc1oc2c(CN3CCCC3)c(O)ccc2c(=O)c1-c1ccccc1	none
